PubChem BioAssay AID598 (SRMLSC, 2007)
Among all 85,000 compounds or so, about 5,100 (6%) were called active. The sample holds actives, similar compounds and a random draw of the others, so the mix is not that of the screen. Unmarked numbers belong to inactive results.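 How the source made its calls: active means viability at or below 40%; inactive means viability above 40%.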

Test: proliferation blockers of H69AR lung cancer cells, primary screen, cell-based, human, 86K library (AID 598);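 further: multidrug resistant small cell line overexpressing MRP-1 efflux transporter; 100% = mean luminescence of untreated control wells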
Settings: H69AR lung tumor viability, ATP luminescence, 72 h; at 10 µM; hits give low values

Row | Structure (SMILES) | viability
1 | CC1CCN(C(=O)c2cc3nc(C4CC4)cc(C(F)(F)F)n3n2)CC1 | 97.6%
2 | Cc1ccc(S(=O)(=O)NC(=O)N2CCCC(C)(C)C2)cc1 | 91%
3 | O=c1c(-c2ccc3c(c2)OCCO3)c(C(F)(F)F)oc2cc(O)cc(O)c12 | 39% (active)
4 | Cc1ccc(-c2cc(C(=O)NCC3CCCO3)c3ccccc3n2)o1 (stereo not drawn) | 87.9%
5 | COc1ccc(OC)c(C(=O)c2ccc(C(=O)O)cc2)c1 | 99.1%
6 | O=C(NCc1ccco1)c1nc(-c2ccccc2)n(-c2ccccc2)n1 | 75%
7 | CCN(CC)C(=O)CSc1nc2ccccc2o1 | 91.7%
8 | CC(=O)OC(C(=O)NC1CCCCC1)c1ccccc1 (stereo not drawn) | 92.1%
9 | COc1ccc(-c2nn(-c3ccccc3)cc2C(=O)Nc2nccs2)cc1OC | 17.2% (active)
10 | Cc1[nH]n(-c2ccc([N+](=O)[O-])cc2)c(=O)c1C=NCCN1CCN(C(=O)c2ccccc2F)CC1 | 39.4% (active)
11 | O=C(O)CSc1nccn1-c1cccc(Cl)c1 | 88.9%
12 | COc1cccc(-c2nn(C)c3sc(C(=O)N4CCN(c5ccccc5)CC4)cc23)c1 | 70.9%
13 | CS(=O)(=O)n1nc(-c2ccccc2)nc1NCc1ccco1 | 96.7%
14 | COc1ccc(NC(=O)c2cccc(NC(=O)c3ccco3)c2)c(OC)c1 | 88.5%
15 | COc1ccc(OC)c(-n2cc3c(=O)n(C)c(=O)n(C)c3c2)c1 | 29.6% (active)
16 | CCCn1c(C(Cc2ccccc2)NC(=O)COC)nc2ccccc21 (stereo not drawn) | 92.9%
17 | CCOCCOCCC(C(=O)O)P(=O)(c1ccccc1)c1ccccc1 (stereo not drawn) | 103%
18 | COc1ccccc1C(=O)N1CC2(C)CC1CC(C)(C)C2 (stereo not drawn) | 84.2%
19 | Cc1ccccc1N1CCN(CCCOc2ccc3c(C)cc(=O)oc3c2)CC1 | 58.7%
20 | CCOC(=O)C1=C(C)NC(SC)=NC1c1ccccc1 (stereo not drawn) | 83.7%
21 | CCOc1ccc(NC(=O)CN2CCN(CC(=O)Nc3ccc(OC)cc3)CC2)cc1 | 56.5%
22 | CCOC(=O)c1sc(NC(=O)CCN2CCOCC2)c(C(=O)OCC)c1C | 45.7%
23 | CCN(c1ccccc1)S(=O)(=O)c1ccc(N)cc1 | 89.9%
24 | Cn1c(=O)c2c(nc(N3CCCCCC3)n2CC(O)COc2ccc(Cl)cc2)n(C)c1=O (stereo not drawn) | 28.2% (active)

Row | Structure (SMILES) | viability
25 | CCCNC(=O)c1ccccc1NC(=O)CSCc1ccc(OC)cc1 | 83.9%
26 | COc1ccc(Cl)cc1C(=O)NCc1cn(C)nc1C | 86.1%
27 | CCCCC(C(=O)OCC(=O)c1ccc(OC)cc1)N1C(=O)c2ccccc2C1=O (stereo not drawn) | 95%
28 | CCOc1cc(N2CCOCC2)c(OCC)cc1NC(=O)COc1cccc2cccnc12 | 21.9% (active)
29 | Cc1cc(C)c2nc(N3CCCC3)c(C#N)cc2c1 | 91.6%
30 | O=C1CCCC2=C1C(c1cccs1)n1nc(SCc3ccccc3)nc1N2 (stereo not drawn) | 28.9% (active)
31 | CCOC(=O)N1CCN(C(=O)CN(C2CCCCC2)S(C)(=O)=O)CC1 | 84.9%
32 | CCCc1nc(NCc2ccc3c(c2)OCO3)c2nnn(Cc3ccccc3Cl)c2n1 | 24.6% (active)
33 | COc1ccc(NC(=O)CSc2nc(NS(=O)(=O)c3ccc(C)cc3)cc(=O)[nH]2)cc1 | 109%
34 | O=C(Cn1nc(C(F)(F)F)c2c1CCC2)NCc1ccc(F)cc1 | 104%
35 | Fc1ccc2nc(Nc3nc4c(s3)CCCC4)sc2c1 | 36.1% (active)
36 | CCOc1cc(C(=S)N2CCOCC2)ccc1O | 85.1%
37 | O=C(COC(=O)c1n[nH]c2ccccc12)NCc1ccccc1 | 96.7%
38 | Cn1c(=O)c2c(ncn2CC(COCc2ccccc2Cl)OCc2ccccc2Cl)n(C)c1=O (stereo not drawn) | 77.7%
39 | O=C(c1cc(-c2cccs2)on1)N1CCCCC1 | 97.2%
40 | COc1ccc(S(=O)(=O)Nc2ccc(F)cc2)c(C)c1C | 101%
41 | Cc1cc(=O)[nH]c(SCc2cccc(F)c2)n1 | 106%
42 | COc1cccc(OCCOc2cccc(/C=N/n3cnnc3)c2)c1 | 84.3%
43 | CCOc1ccc(NC(=O)C2CCCN(C(=O)Nc3ccccc3)C2)cc1 (stereo not drawn) | 79.5%
44 | O=C(CCN1c2ccccc2Sc2ccccc21)Nc1ccccc1 | 70.8%
45 | COc1cccc2c1OCC1COc3c(c(=O)n(C)c(=O)n3C)C21 (stereo not drawn) | 94.9%
46 | Cc1ccc(SCC(=O)Nc2ncc(C)s2)cc1 | 94.5%
47 | CCn1c(Cc2cccs2)nnc1SCC(=O)c1ccc(C)cc1 | 84.1%
48 | CCCc1nc2ccccc2c(=O)n1/N=C/c1ccc(O)c(O)c1 | 15.8% (active)

Row | Structure (SMILES) | viability
49 | Cc1nnc(SCc2nc3ccccc3nc2C)s1 | 97.2%
50 | CCCCNC(=O)CSc1nccn1Cc1ccccc1 | 99.2%
51 | CN(C)c1nc(N)nc(CSc2ccccn2)n1 | 91%
52 | N#Cc1c(N)nc2c3c(sc(=N)c2c1N)NC(=O)CC3c1ccccc1Cl (stereo not drawn) | 113%
53 | CCOc1ccc(S(=O)(=O)NCC2CCCO2)cc1 (stereo not drawn) | 97%
54 | Brc1ccc(-c2nnc(-c3ccccc3)o2)o1 | 90%
55 | COCc1[nH][nH]c(=O)c1C=Nc1ccc(F)cc1F | 96.8%
56 | Cc1ccc(CN(C(=O)c2sc3ccccc3c2Cl)C2CCS(=O)(=O)C2)cc1 (stereo not drawn) | 18.5% (active)
57 | O=C(C(NS(=O)(=O)c1cccc2nsnc12)c1ccccc1)N1CCN(c2ccccc2)CC1 (stereo not drawn) | 52.6%
58 | COC(=O)c1cn(-c2ccccc2)nc1-c1cccnc1 | 108%
59 | CC(C)C[C@@H](N)c1nnc(SCC(=O)c2ccc(Cl)cc2)o1 | 86.9%
60 | Clc1ccc(Nc2nc(-c3cccs3)cs2)nc1 | 31.8% (active)
61 | Cc1ccc(C(C(=O)NC2CCCC2)N(Cc2ccco2)C(=O)CCC(=O)Nc2ccccn2)cc1 (stereo not drawn) | 69.7%
62 | N=c1c2c3c(sc2ncn1CCCN1CCOCC1)CCCCC3 | 71%
63 | O=C(Nc1ccc(Cl)cn1)Nc1cccs1 | 98.4%
64 | O=C(CN1CCCCCC1)N1c2ccccc2Sc2ccc(C(F)(F)F)cc21 | 36.8% (active)
65 | COC(=O)c1oc2ccc(Br)cc2c1NC(C)=O | 95%
66 | CCOc1ccccc1NC(=O)Nc1cc(OC)ccc1OC | 93.8%
67 | Cn1c(Cn2nnc3ccccc32)nnc1SCC(=O)c1ccccc1F | 79.3%
68 | Nc1ccc(-c2nnc(-c3ccc(-c4ccccc4)cc3)o2)cc1 | 55%
69 | COc1ccc(-c2nnco2)cc1OC | 107%
70 | Cc1cccc(C2c3c(n(C)c(=O)n(C)c3=O)N=C3c4ccccc4C(=O)C32)c1 (stereo not drawn) | 4.39% (active)
71 | COc1ccc(Br)cc1CN1CCN(C(=O)c2cccc(OC)c2OC)CC1 | 70.4%
72 | Cn1nc(-c2ccc(Cl)cc2)c2cc(C(=O)NCc3ccco3)sc21 | 68.1%

Row | Structure (SMILES) | viability
73 | COc1ccc2c(Cl)c(C(=O)NCc3ccco3)sc2c1 | 91.4%
74 | Cc1cccn2c(=O)c(/C=C(\C#N)S(=O)(=O)c3ccc(Cl)cc3)c(N3CCC(C(N)=O)CC3)nc12 | 82.2%
75 | CCCC(=O)Nc1ccc(Cl)c(NC(=O)c2ccc(Br)o2)c1 | 28.2% (active)
76 | COC(=O)Cn1nc(-c2ccccc2)c2cc(Cl)ccc21 | 98.3%
77 | CCn1nccc1C(=O)Nc1ccc(Cl)c(Cl)c1 | 77%
78 | COc1ccccc1N=C(C)C1=C(O)COC1=O | 92.4%
79 | Cc1nnc(OCC(=O)NCCC2=CCCCC2)c2ccccc12 | 101%
80 | COc1cc(C(=O)OC(C)C(=O)NCC2CCCCC2)cc(NC(=O)c2ccco2)c1OC (stereo not drawn) | 13.1% (active)
81 | Cc1cc(N/C=C\C(=O)c2ccc(Cl)c(Cl)c2)no1 | 84.8%
82 | CCN1CCN(c2c(Cl)cccc2NC(=O)c2ccc(Br)o2)CC1 | 90.5%
83 | Cc1cccc(N2C(=O)c3cccnc3C2=O)c1 | 92.3%
84 | CNC(=O)CSc1nnc(CCc2ccccc2)n1-c1ccccc1 | 83.2%
85 | CN1CCN(CCCNC(=O)c2cc3c(=O)oc4ccccc4c3s2)CC1 | 87.3%
86 | CCN(CC)CCn1c2ccc(Cl)cc2c2nc(C)sc21 | 20.6% (active)
87 | Cc1cc(C)n(-c2nnc(C)n2NC(=O)c2cccc(Cl)c2)n1 | 88.1%
88 | COc1ccc(C(=O)NC(=O)CSc2nnc(-c3ccco3)n2-c2ccccc2)cc1 | 95.2%
89 | COc1ccc(N2CCN(Cc3ccc(Br)s3)CC2)cc1 | 65.6%
90 | Cc1ccc(C2CC(=O)NC(SCC(=O)OCc3ccccc3)=C2C#N)o1 (stereo not drawn) | 24.4% (active)
91 | CC(C)(C)C(=O)Cn1c(NCCO)nc2ccccc21 | 98%
92 | Cc1cc(C)c2c(n1)nn1c(N3CCOCC3)cc(C)nc21 | 72.3%
93 | Clc1ccc(C2=CSC3=Nc4cccc5cccc(c45)N23)cc1 | 27.7% (active)
